# Screening data: PubChem BioAssay, National Center for Advancing Translational Sciences (NCATS)
# Compounds with a hit are over-represented: about 0.43% of the library has one in this group of screens.
# N370S GC mod – N370S glucocerebrosidase modulation, Gaucher chaperone candidate. P04062. N370S GC spleen homogenate, 4MU-glucoside fluorescence. Potency, µM (series often up to 59.4 µM), actives largely listed as inhibitors. hit rate 0.092% among 330,000. AID 2101
# GAA inh – alpha-glucosidase (human) inhibition; AID 1466; Potency, µM (doses to about 76.9 µM), actives largely listed as inhibitors; P10253; purified human GAA, 4-MU-alpha-glucoside fluorescence; hit rate 0.005% among 200,000
#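 Read-out is 4-methylumbelliferone fluorescence (Ex 365/Em 440 nm) after NaOH/glycine stop at pH 10. Enzyme 4 nM, substrate 400 uM, pH 5.0 citrate buffer, 20 min room temperature; AC50 from Hill-equation concentration-response.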
# aGal spleen mod – alpha-galactosidase A (human) modulation. P06280. AID 2107. Potency, µM (highest dose often 80 µM), hits mostly inhibitors. human spleen homogenate, 4MU-alpha-Gal fluorescence, 40 min. hit rate 0.008% among 240,000
# Target sequence (P06280 32-429 limits assumed): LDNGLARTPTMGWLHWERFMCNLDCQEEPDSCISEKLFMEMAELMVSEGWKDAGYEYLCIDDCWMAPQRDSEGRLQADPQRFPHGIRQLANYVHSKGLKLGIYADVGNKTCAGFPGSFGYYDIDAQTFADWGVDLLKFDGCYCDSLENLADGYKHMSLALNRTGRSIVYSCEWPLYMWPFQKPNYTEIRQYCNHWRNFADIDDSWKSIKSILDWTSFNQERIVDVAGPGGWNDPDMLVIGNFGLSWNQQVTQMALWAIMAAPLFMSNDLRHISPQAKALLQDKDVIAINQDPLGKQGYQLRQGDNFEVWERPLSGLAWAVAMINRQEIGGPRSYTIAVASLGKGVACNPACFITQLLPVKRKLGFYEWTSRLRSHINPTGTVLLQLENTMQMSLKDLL
#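 Spleen homogenate 1 ug + cpd (titration) + 4-MU-alpha-D-galactopyranoside 1 mM; 37C 40 min; 50 mM citrate/phosphate pH 5.0, 0.01% Tween-20; stop pH 10; fluorescence 365/440; AC50 via Hill.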
# GAA glycogen mod – inhibitors or activators of human alpha-glucosidase glycogen cleavage. P10253. recombinant GAA, glycogen substrate, Amplex Red glucose oxidase fluorescence. Potency, µM (highest dose often 76.4 µM), actives largely listed as inhibitors. hit rate 0.38% among 300,000. AID 2100;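 further: the screen sought inhibitors and activators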
#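 Recombinant enzyme (4 nM final) with compounds titrated up to 77 uM and bovine liver glycogen (30 ug) in citrate pH 5.0, 0.01% Tween-20, 37 C 40 min. Released glucose detected by Amplex Red/glucose oxidase (Ex 573/Em 610); AC50 from Hill fits.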
# GAA spleen mod – inhibits or activates alpha-glucosidase in human spleen homogenate. P10253. human spleen homogenate, 4-MU-alpha-glucoside fluorescence. Potency, µM (highest dose often 79.9 µM), actives largely listed as inhibitors. hit rate 0.006% among 240,000. AID 2112
#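 Compounds were titrated against alpha-glucosidase in spleen homogenate at pH 5.0, with 1 mM 4-methylumbelliferyl substrate for 40 min at 37 C. Reactions were quenched with pH 10 NaOH/glycine and fluorescence measured.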
# GLA inh pH 4.5 – alpha-galactosidase A (human) inhibition, pH 4.5; activity change, negative = inhibition, % at 105 µM; purified enzyme, 4-MU-alpha-Gal fluorescence, pH 4.5; P06280; 230,000 tested, under 10 active
# Hits are given with their value; - = inactive; ? = inconclusive; . = not tested or not shown; ! = not active in a repeat; [ ] = dose if it differs, or a comment. The call rests on the fitted dose curve; in most records, active means well fitted curve in the direction sought with a large enough effect; inconclusive means small, poorly fitted or top-dose-only effect, or another doubt; inactive means no such curve, though single readings can be large; an effect the other way counts as inactive or inconclusive.
SMILES,N370S GC mod,GAA inh,aGal spleen mod,GAA glycogen mod,GAA spleen mod,GLA inh pH 4.5
Cc1ccc(-n2c(CNc3cccc(Cl)c3)n[nH]c2=S)cc1,-,-,-,28µM,-,-
CCOC(=O)N1CCc2c(sc(N)c2C#N)C1,-,.,-,?,-,-
CC(C)NC(=O)C1=NN(c2ccccc2)C(=O)CC1,-,.,.,-,.,.
Cc1ccc2oc(=O)c(/C=C(\O)c3ccco3)nc2c1,-,.,-,?,-,-
O=c1ccc2cc3ccoc3cc2o1,-,.,-,-,-,-
COc1ccccc1-c1nc(Nc2ccncc2)c2ccccc2n1,-,.,-,.,-,.
Oc1ccc(-c2csc(Nc3ncccn3)n2)cc1O,-,-,-,7.03µM,-,-
COc1cccc2c(SCC(=O)N/N=C/c3ccccc3)cc(C)nc12,-,-,-,-,-,-
COC(=O)[C@@]1(Cc2ccc(OC)cc2)[C@H]2c3cc(C(=O)N(C)C)n(C)c3C[C@H]2CN1C(=O)c1ccccc1,-,.,-,.,-,-
COc1ccc(Nc2nc(-c3ccccc3)nc3ccccc23)cc1,?,.,.,-,.,.
C#CCOCCOCCOCCNc1nc(N2CCN(C(=O)CCCCCCCCCCNC(=O)[C@H](CO)n3cc(CCCCCN)nn3)CC2)nc(N2CCN(C(=O)CCCCCCCCCCNC(=O)[C@H](CCCN=C(N)N)n3cc(C[C@@H](C)CC)nn3)CC2)n1,13µM,.,.,.,.,.
Cc1ccc2oc(=O)c(/C=C(\O)c3ccccc3)nc2c1,-,-,-,?,-,-
O=C(NCc1cccnc1)C(=O)NCC(c1cccnc1)N1CCN(c2ccccc2F)CC1 (centres undefined),.,.,.,-,.,.
Nc1ccccc1Nc1cc(-c2ccccc2)[nH]n1,-,-,-,7.9µM,-,-
FC(F)(F)c1ccccc1-c1nc(NCc2cccs2)c2ccccc2n1,-,.,-,.,-,.
COc1ccc(Cl)cc1NC(=S)N(CCCN1CCOCC1)Cc1cn(C)c2ccccc12,6.31µM,-,-,-,-,-
O=C(COc1ccccc1[N+](=O)[O-])N/N=C/c1ccc(O)c([N+](=O)[O-])c1,-,-,-,-,-,-
Brc1ccc(-c2nc3ncccn3c2Nc2ccc3c(c2)OCCO3)o1,-,-,-,22µM,-,-
Cc1ccc(-n2cc(CN(C)Cc3nccn3C)c(-c3ccc(F)cc3)n2)cc1,?,?,-,-,-,-
Cc1ccc(N/C=C/C(=O)c2ccco2)c(O)c1,-,.,-,8.91µM,-,-
Nc1ccccc1C(=O)Nc1cccc(C(=O)O)c1,-,-,-,-,-,-
COC(=O)C1CSc2[nH]c(=O)sc2C1c1ccc(O)c(OC)c1 (centres undefined),-,-,-,16µM,-,-
COc1cccc(NC(=S)NNC(=O)c2c([N+](=O)[O-])c(C)nn2C)c1,-,-,-,25µM,-,-
O=C(CN1CCN(S(=O)(=O)c2ccc(F)cc2)CC1)c1ccc(O)c(O)c1,?,?,-,-,-,-
Oc1ccc(-c2csc(-c3ccccc3)n2)cc1O,-,-,-,11.1µM,-,-
SMILES,N370S GC mod,GAA inh,aGal spleen mod,GAA glycogen mod,GAA spleen mod,GLA inh pH 4.5
COc1cc(-c2cc(=O)c3c(O)c(OC)c(OC)c(O)c3o2)ccc1O,-,.,-,22µM,-,-
COc1cc(-c2nc3ccc(C)cn3c2Nc2ccc3c(c2)OCCO3)ccc1O,?,?,-,-,-,-
O=C(c1ccccc1)N1CCN(c2ccc(NCc3ccc4c(c3)OCO4)cc2)CC1,-,-,-,28µM,-,-
CCOC(=O)C1CCc2sc(N)c(C#N)c21 (centres undefined),-,-,-,4.97µM,-,-
O=C(CCn1c(=O)c2cccn2c2cccnc21)Nc1ccccc1C(F)(F)F,.,.,.,-,.,.
COc1ccc(O[C@H]2C=C[C@@H](c3ccccc3)O[C@H]2COC(=O)NCc2cccc3ccccc23)cc1,-[12.8 µM],.,-[17.5 µM],.,-[17.4 µM],.
Nc1n[nH]c2ccccc12,-,-,-,3.55µM,-,-
Oc1[nH]c2ccccc2c1C=Nc1ccc2c(c1)OCCO2,-,-,-,32µM,-,-
O=C1O/C(=C/Br)CCC1c1cccc2ccccc12 (centres undefined),-,.,-,.,-,-
CC1CCC(O)C/C1=C\C=C1/CCCC2(C)C1CCC2C(C)/C=C/C(C)C(C)C (centres undefined),-,.,-,.,-,.
Cc1c(NC(C)c2ccccc2O)c(=O)n(-c2ccccc2)n1C (centres undefined),-,-,-,28.2µM,-,-
Cc1c(NC(C)C)c(=O)n(-c2ccccc2)n1C,-,.,-,.,-,-
O=C(NNc1cccc(Cl)n1)c1c(Cl)cccc1Cl,-,-,-,8.9µM,-,-
COc1cccc(/C=C2\SC(=S)N(C(C)C(=O)NC3C=CS(=O)(=O)C3)C2=O)c1 (centres undefined),16µM,.,.,.,.,.
COc1cccc(OCC(=O)NNC(=S)Nc2ccc(Cl)cc2Cl)c1,-,-,-,56µM,-,-
C=C1C2c3ccccc3C(CC2(C)O[Si](C)(C)C)N1C(=O)OC (centres undefined),-[12.8 µM],.,-[17.5 µM],.,-[17.4 µM],-
Cc1ccc(Nc2c(-c3ccc(C)o3)nc3cnccn23)cc1,-,-,-,-,-,-
CC(C)=NOC[C@@H](C)[C@H](OCc1ccccc1)C(C)C,-[12.8 µM],.,-[17.5 µM],.,-[17.4 µM],.
COCCCNC(=S)NNC(=S)Nc1ccccc1,-,-,-,6.3µM,-,-
O=c1ccc2cc(O)c(O)cc2o1,?,?,?,6.31µM,-,?
COc1ccc(C(=O)C2CCCN(Cc3nc4ccccc4nc3C)C2)cc1OC (centres undefined),-,.,-,-,-,-
O=[N+]([O-])c1ccccc1/C=N\Nc1nccs1,-,.,.,.,.,.
O=C(/C=C/c1ccc(O)c(O)c1)OC1C(O)CC(OC(=O)/C=C/c2ccc(O)c(O)c2)(C(=O)O)CC1O (centres undefined),-,-,-,1.76µM,-,-
Cc1ccc(-c2nc3ncccn3c2NC(=O)C2CC2)cc1,-,-,-,-,-,-
COc1ccc(-c2cc(Nc3ccccc3NC(=O)C(F)(F)F)n(CCC#N)n2)cc1,-,-,-,35.5µM,-,-
CCOC(=O)c1[nH]nc(-c2cc(CC)c(O)cc2O)c1-c1cscn1,-,-,-,12µM,-,-
CCN(CC)c1ccc(NC(=O)CSc2nnc(C)c(=O)[nH]2)cc1,.,.,.,25.1µM,.,.
CCN(CC)c1cccc(OC2=NS(=O)(=O)c3ccccc32)c1,-,-,-,28.2µM,-,-
O=C(/C=C/c1ccc(O)cc1)c1ccc(O)cc1O,1.8µM!,-,-,-,-,-
